From PubChem BioAssay
Active and inactive are the calls of the source. No rule for the calls is given here.

molecular target: Pantothenate synthetase (Mycobacterium tuberculosis (strain ATCC 25618 / H37Rv)) (UniProt P9WIL5); test: Coupled enzyme confirmation of inhibitors against recombinant Mtb PanC (AID 375); settings: coupled enzyme assay; at 10 µM, hits give high values;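 also: 0% = full reaction with vehicle and 100% = no enzyme background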
Sequence (P9WIL5 whole entry, looked up): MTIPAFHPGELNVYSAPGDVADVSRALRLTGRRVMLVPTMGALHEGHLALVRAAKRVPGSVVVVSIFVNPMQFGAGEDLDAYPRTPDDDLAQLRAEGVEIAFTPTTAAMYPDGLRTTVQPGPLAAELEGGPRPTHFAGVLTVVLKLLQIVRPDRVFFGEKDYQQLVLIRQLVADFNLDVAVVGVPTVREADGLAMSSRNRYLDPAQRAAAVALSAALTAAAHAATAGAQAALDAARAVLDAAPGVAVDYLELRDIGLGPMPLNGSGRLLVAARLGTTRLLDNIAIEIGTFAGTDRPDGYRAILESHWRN

SMILES	inhibition
CCCN(CCC)CCNS(=O)(=O)c1ccc2c(c1)oc(=O)n2C	2% (inactive)
CCN1CCCC1CNC(=O)CS(=O)(=O)Cc1nc(-c2ccccc2C)oc1C (stereo not given)	0% (inactive)
COc1ccc(CCn2c(=N)c(C#N)cc3c(=O)n4ccccc4nc32)cc1	0% (inactive)
COc1ccc(C)cc1S(=O)(=O)N1CCN(S(=O)(=O)c2cc(C)ccc2OC)CC1	5% (inactive)
CC1(C)CN=C(N2CCN(c3ncnc4sc5c(c34)CCCC5)CC2)S1	0% (inactive)
CCOC(=O)C(NC(=O)c1ccc(OC)cc1)(N1CCOCC1)C(F)(F)F (stereo not given)	2% (inactive)
Cc1cnc(-c2nnc(N(C)C(=O)C3CCOC3)s2)cn1 (stereo not given)	3% (inactive)
COC(=O)c1cc(NS(=O)(=O)c2ccc3c(c2)CCC(=O)N3)cc(C(=O)OC)c1	0% (inactive)
CN(C)C(=O)c1ccc(COc2ccccc2Br)o1	0% (inactive)
O=C1CS/C(=N\C(=O)N2c3ccccc3Sc3ccccc32)N1	0% (inactive)
CCOCCCNC(=O)C1CCC(=O)N1CCc1ccccc1 (stereo not given)	5% (inactive)
O=C(CSc1nnc(-c2ccc(Br)cc2)n1C1CCCCC1)N1CCCC1	2% (inactive)
O=C(O)c1cc(/C=N\O)ccc1OCc1ccccc1	3% (inactive)
Cc1ccc(Cl)c(Nc2ccccc2C(=O)O)c1Cl	0% (inactive)
COCCN1Cc2cccc(C(=O)Nc3cccnc3)c2C1=O	1% (inactive)
COc1ccc(OC)c(S(=O)(=O)NCCC2=CCCCC2)c1	6% (inactive)
CN(c1ccccc1)C(c1ccc(F)cc1)c1nnnn1CC1CCCO1 (stereo not given)	0% (inactive)
CCC(=O)N1CCc2cc(S(=O)(=O)CCC(=O)Nc3ccc(C)c(F)c3)ccc21	0% (inactive)
CCCC1CC(C)(C(=O)Cn2[nH]c(=O)ccc2=O)OC1=O (stereo not given)	10% (inactive)
CCCN(CCC)C(=O)C(CCC(=O)O)NC(=O)c1ccccc1 (stereo not given)	0% (inactive)

SMILES	inhibition
CCC(C)NC(=O)CSC1=Nc2ccccc2C2=NC(CC(=O)NCc3ccccc3)C(=O)N12 (stereo not given)	0% (inactive)
CCCCc1ccc(NC(=O)COCC)cc1	0% (inactive)
COc1cccc(-c2nnc(NC(C)=O)o2)c1	0% (inactive)
CC1Oc2ccccc2N(Cc2ccccc2Cl)C1=O (stereo not given)	9% (inactive)
COc1ccc(-n2c(Cc3cccn3C)nnc2SCC(=O)NCC2CCCO2)cc1 (stereo not given)	11% (inactive)
CCOc1ccc(N2C(=O)CC(N3CC(C)OC(C)C3)C2=O)cc1 (stereo not given)	0% (inactive)
Cc1cc(S(=O)(=O)N2CCN(c3ccccc3C)CC2)ccc1F	5% (inactive)
Cc1cc(C(=O)N2CCCc3ccccc32)no1	3% (inactive)
COc1ccccc1OCC(=O)N1CCNC1=O	0% (inactive)
Cc1cc(Cl)ccc1OCCCC(=O)N1CCOCC1	0% (inactive)
Cc1ncc(CSc2nc3ccccc3[nH]2)c(N)n1	5% (inactive)
COc1nc(C)ccc1-c1noc(-c2ccncc2)n1	2% (inactive)
O=C(CCCCCN1C(=O)CCC1=O)NCc1ccccc1	11% (inactive)
CCOC(=O)N1CCN(S(=O)(=O)c2cc(Cl)ccc2Cl)CC1	3% (inactive)
Cc1ccc(C(C(=O)NC(C)(C)C)N(C(=O)c2csnn2)c2cccc(F)c2)o1 (stereo not given)	0% (inactive)
CCOC(=O)c1sc(NC(=O)CSc2nnnn2-c2ccccc2)c(C(=O)OCC)c1C	0% (inactive)
O=C(NCCCn1ccnc1)c1csc2ccccc12	7% (inactive)
Cc1cc(C)cc(NC(=O)N2CCC(c3nc4ccccc4o3)CC2)c1	7% (inactive)
Cc1ccc(S(=O)(=O)N(CCO)c2cc3c(s2)CCCC3)cc1	0% (inactive)
COc1ccc(C2C(C#N)=C(C)NC3=C2C(=O)CC(C)(C)C3)c(OC)c1 (stereo not given)	0% (inactive)
